Measured values published in the supplement of paper PMC6555819.

Assays:
Experiment in all cases: PBM binding z-score (relative to random genomic background probes); higher = stronger binding; sequences stand for … in GC…GCGATTGACAGCGTAGAATGAAGG
[1] = tested on: FXR:RXRa (NR concentration 270 nM, RXRa partner concentration 90 nM)
How it was run: (§1)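 Each nuclear receptor dimer, without ligand, was incubated for 1 h on custom Agilent 4×180K protein-binding microarrays. Binding was detected with antibodies against each partner (one per run), and scanned fluorescence was regression-normalized. The binding z-scores are referenced to random human genomic background probes.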

[2] = tested on: LXRa:RXRa (NR concentration 270 nM, RXRa partner concentration 90 nM)
How it was run: as §1

[3] = tested on: LXRa homodimer (NR concentration 270 nM)
How it was run: as §1

[4] = tested on: LXRb:RXRa (NR concentration 270 nM, RXRa partner concentration 90 nM)
How it was run: as §1

[5] = tested on: LXRb homodimer (NR concentration 270 nM)
How it was run: as §1

[6] = tested on: PPARa:RXRa (NR concentration 270 nM, RXRa partner concentration 90 nM)
How it was run: as §1

[7] = tested on: PPARg:RXRa (NR concentration 180 nM, RXRa partner concentration 90 nM)
How it was run: as §1

[8] = tested on: PPARg:RXRa 270nM:90nM, anti-RXR (NR concentration 270 nM, RXRa partner concentration 90 nM)
How it was run: as §1

[9] = tested on: PPARg:RXRa 30nM:10nM, anti-RXR (NR concentration 30 nM, RXRa partner concentration 10 nM)
How it was run: as §1

[10] = tested on: PPARg:RXRa 90nM:30nM, anti-RXR (NR concentration 90 nM, RXRa partner concentration 30 nM)
How it was run: as §1

Sequence	PBM binding z-score [1]	PBM binding z-score [2]	PBM binding z-score [3]	PBM binding z-score [4]	PBM binding z-score [5]	PBM binding z-score [6]	PBM binding z-score [7]	PBM binding z-score [8]	PBM binding z-score [9]	PBM binding z-score [10]
CATCCAAGGTCATAGGAGGTCAGTGAAGACAGAT	7.76	7.88	6.67	6.38	1.99	6.12	6.25	6.07	3.14	4.93
CGTCCAAGGTCAAAGGCCAGTGAAGAGATGACGG	7.32	5.28	0.422	3.87	0.919	6.01	6.49	6.54	3.55	5.57
ATATGTAGGGTAGCTGGGGTCATTCAGACTAGGC	3.69	4.07	2.16	4.42	1.68	5.28	5.01	4.85	2.14	3.95
AGAACGAAGGCACGCTGAGTTGATAGCAGAGTAG	-0.877	-0.66	-0.838	-1.06	-0.997	-0.367	0.622	-0.693	-0.318	-0.476
CCGAGTATGTTATGGGGCATTCAGGCAACGGTGA	0.355	-0.00818	-0.0828	0.322	-0.243	0.665	0.711	1.75	0.316	1.35
GATACAGGGTCAGCTAGAGGCCAGAATATGGAAA	4.72	2.63	-0.176	2.61	-0.466	4.48	3.78	3.14	1.04	2.25
ACAGACAGGCGAGTGAAGGTAACTCAGCTGGACG	0.222	-0.221	-0.463	-0.649	-0.426	-0.25	0.686	-0.142	-0.453	-0.153
TGAATGAGGTTATAACATCAGGGAACGTTGCAAA	1.52	1.46	-0.281	1.2	-0.639	2.52	1.12	1.54	0.946	1.41
CCTAGCAGGCCAGGGTCACGCAAGCATTTCGCTT	4.27	3.3	-0.658	3.24	-0.358	4.73	3.11	3.95	0.595	2.58
TCTTGTAGATCCAAGGTTAAGAAAGCCGAAGCCT	0.319	0.55	-0.254	0.993	-0.378	1.65	1.15	3.41	3.23	3.55
TCTCCGAGGACACGAAAGGTCAGAGCTCGACATC	3.26	3.9	2.63	3.48	0.562	3.68	1.53	2.82	2.39	2.44
CGTCAAAGTTCAAGGTAACGCAACAGAAAGCAGC	6.65	5.28	2.35	3.52	1.08	4.51	4.65	5.25	2.32	4.14
